Bioassay records: PubChem BioAssay, National Center for Advancing Translational Sciences (NCATS)
HT1080 IDH1KD tx – toxicity to HT-1080 IDH1 knockdown cells (counter line) | HT-1080 IDH1 knockdown viability, ATP luminescence, 48 h | Potency, µM (titrated, usually from 46.1 µM), for the others: at the top dose activity, negative = toxicity, usual class: cytotoxic | actives 2% (n = 360,000) | AID 686971;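 note: 0% = DMSO wells and -100% = cell-free medium wells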
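Using the IDH1-knockdown HT-1080 line run in the same batch and compound series as the NT line, viability after 48 h at 37 °C was determined by CellTiter-Glo luminescence and expressed as % activity.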
ATXN viability – cell viability loss in ATXN counter-screen; S2 cells (HEK-293 line with an ATXN2-luciferase reporter) viability, CellTiter-Fluor protease fluorescence, 24 h; Potency, µM (series often up to 56.7 µM), most hits filed as cytotoxic; actives 0.49% (n = 400,000); AID 651635; note: nearly all actives have a fitted effect of over 40% in size
ATXN2 expr inh – ATXN2 expression inhibition; HEK-293 ATXN2-luciferase reporter, luminescence, 24 h; Potency, µM (series often up to 57 µM), inactives show at the highest dose activity change, negative = inhibition, usual class: inhibitors; actives 0.72% (n = 360,000); note: % is set by controls: 0 for no effect and ±100 for the full control effect; nearly all actives have a fitted effect of over 55% in size
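qHTS (up to 57 uM final) was run with 24 h compound exposure of reporter cells at 37 °C. Each well was multiplexed: SteadyGlo luminescence measured ATXN2-luciferase expression after a fluorogenic Gly-Phe-AFC viability readout (25 uM final).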
KB-V1 MDR tox – KB-V1 MDR subline cytotoxicity; actives 3.4% (n = 400,000); Potency, µM (series often up to 46.1 µM), actives largely listed as cytotoxic; KB-V1 MDR cells viability, CellTiter-Glo, 72 h; note: % is set by controls: 0 for no effect and ±100 for the full control effect; nearly all actives have a fitted effect of over 60% in size
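Following 72 h at 37 degrees C with compound, KB-V1 cell viability was read by CellTiter-Glo luminescence, medium being phenol-red-free DMEM plus 10% FBS; concentration-response parameters came from normalized, curve-fitted qHTS data.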
HT1080NT lethal – kills 2HG-producing HT-1080-NT fibrosarcoma cells | actives 1.6% (n = 360,000) | HT-1080-NT fibrosarcoma viability, CellTiter-Glo ATP luminescence, 48 h | Potency, µM (doses to about 46.1 µM), without a hit: at the highest dose activity, negative = less viability, actives largely listed as cytotoxic;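 note: NT is the 2HG producing partner of a matched IDH1 knockdown line; 0% = DMSO-treated cells and -100% = media-only wells without cells; nearly all actives have a fitted effect of over 55% in size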
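Viability by CellTiter-Glo luminescence after 48 h compound exposure at 37C of HT-1080-NT cells (750/well, RPMI, 5% FBS). % activity scaled between DMSO wells and medium-only wells, then curve-fitted and categorized by curve class.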
KB-3-1 cytotox – kills parental KB-3-1 adenocarcinoma cells. KB-3-1 viability, CellTiter-Glo ATP luminescence, 72 h. Potency, µM (highest dose often 46.1 µM), usual class: cytotoxic. actives 1.4% (n = 400,000). AID 1347075; note: % is set by controls: 0 for no effect and ±100 for the full control effect; nearly all actives have a fitted effect of over 60% in size
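Cytotoxicity measured as CellTiter-Glo luminescence after 72 h at 37 C. Compound titrations were pinned onto drug-naive KB-3-1 parental adenocarcinoma cells grown in DMEM with 10% FBS, and normalized data fitted to concentration-response curves.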
The depositor's hits bear a star; i = inactive; ? = inconclusive; . = no result shown; [ ] = remark or other dose. Sampled rows, rich in hits. Any-hit rate of the full collection: about 6.2%. Calls come from the whole dose curve; as a rule, active = well fitted curve in the direction sought with a large enough effect; inconclusive = small, poorly fitted or top-dose-only effect, or another doubt; inactive = no such curve, though single readings can be large; an effect the other way counts as inactive or inconclusive. Potency is the fitted concentration of half-maximal effect.

SMILES	HT1080 IDH1KD tx	ATXN viability	ATXN2 expr inh	KB-V1 MDR tox	HT1080NT lethal	KB-3-1 cytotox
Cc1nc(C(=O)Nc2ccccc2)sc1C1(C)CC(c2cccnc2)=NO1 (stereo not given)	8%	i	46%	i	8%	i
CCOC(=O)CSc1nc2c([nH]c3ccccc32)c(=O)n1-c1ccc(OCC)cc1	.	i	-3%	i	.	i
CS(=O)(=O)N(CC(=O)N/N=C/c1ccccc1C(=O)O)c1cccc(Cl)c1Cl	-9%	i	5%	i	2%	i
Oc1ccc2ccccc2c1CNc1ccccc1	-17%	i	31%	?	3%	i
CCN(CC)S(=O)(=O)c1ccc2c(c1)N(CC(=O)NCc1ccccc1)C(=O)C1CCCCN21 (stereo not given)	.	i	11%	i	.	i
COC(=O)C(=Cc1ccc(-c2ccsc2C(=O)OC)o1)C(=O)OC	21µM*	i	-19%	i	?	?
COc1ccc2c(CNCc3ccco3)c(C(=O)O)n(Cc3ccc(F)cc3Cl)c2c1	.	.	.	i	.	i
COc1cccc(-c2nc(CSCC(=O)N3CCc4ccccc43)c(C)o2)c1	12%	i	-7%	10µM*	0%	?
Cc1ccc2c(c1)nnn2C1CCN(S(=O)(=O)c2ccc(C(=O)N3CC(C)CC(C)C3)cc2)CC1 (stereo not given)	-13%	i	?	?	-13%	16µM*
CCCCc1nc2n[nH]c(N)c2c2c1CCC2	-8%	i	-6%	0.65µM*	-12%	?
CCn1cc(C(=O)NCc2ccc(C)cc2)c(=O)c2cc(S(=O)(=O)N3CCC(C)CC3)ccc21	.	i	0%	i	.	i
COc1ccc(N2CCN(C(=O)c3cc4c(s3)CCCCC4)CC2)cc1	-7%	i	-2%	i	12%[9.24 µM]	i
O=C(NC1CCCC1)C(c1ccccn1)N(C(=O)c1csnn1)C1CCCCC1 (stereo not given)	12%	i	2%	i	11%	i
O=C(NCc1cccnc1)c1ccc(NC(=O)c2ccc(Br)cc2)cc1	5.8µM*	i	0%	i	12µM*	i
CCNC(=O)CSc1nnc(-c2ccccc2)n1-c1ccc(OCC)cc1	2%	i	7%	18µM*	13%	i
Cc1ccc(S(=O)(=O)N(CCC(=O)NCC(c2ccccc2)N(C)C)c2ccccc2)cc1 (stereo not given)	13%	?	-12%	10µM*	-10%	i
CN1C(=O)Nc2cccc3cccc1c23	-8%	i	5%	0.46µM*	-17%	1µM*
CCN(CC(O)Cn1c2ccccc2c2ccccc21)S(=O)(=O)c1ccc(F)cc1 (stereo not given)	?	i	-8%	12µM*	?	?
COc1cc(/C=N/NC(N)=S)cc(Br)c1OCc1ccccc1F	-19%	i	?	18µM*	-10%	i
O=C(c1ccc2c(c1)N(Cc1ccccc1)C(=O)c1ccccc1S2=O)N1CCC(Cc2ccccc2)CC1 (stereo not given)	.	i	-24%	?	.	?
CCc1cc(C(=O)Cc2cnn(-c3ccccc3)c2)c(O)cc1O	-17%	i	-5%	23µM*	-2%	i
COc1c(C)cc(C(=O)C2CCCN(C(=O)c3ccoc3)C2)cc1C (stereo not given)	13%	i	1%	?	19%	i
COc1ccc(C=C(C(C)=O)C(=O)c2ccccc2)cc1	23µM*	i	-19%	i	23µM*	i
Cc1cc(C)cc(N(CCC(=O)Nc2nnc(C3CC3)s2)S(=O)(=O)c2ccc(Cl)cc2)c1	?	i	-11%	8.2µM*	-20%	?
CC(C)(C)NC(=O)NC(=O)CN1CCN(c2ccc(O)cc2)CC1	-3%	i	-38%	?	-5%	21µM*
SMILES	HT1080 IDH1KD tx	ATXN viability	ATXN2 expr inh	KB-V1 MDR tox	HT1080NT lethal	KB-3-1 cytotox
CCOc1ccc(C(=O)CC(=O)C(=O)NCCc2ccc(OC)c(OC)c2)cc1	-7%	i	4%	7.3µM*	-4%	i
O=C(CCc1ccc(O)cc1)NN=Cc1ccc2c(c1)OCO2	5.8µM*	i	.	i	?	?
CCc1ccc2nc(NC(=O)c3cc(C)on3)sc2c1	6.5µM*	i	30%	8.2µM*	9.2µM*	7.3µM*
COc1ccccc1COCC(O)CN(Cc1ccco1)Cc1ccccc1O (stereo not given)	-19%	i	-6%	7.3µM*	0%	i
O=C(c1cnc(N2CCOCC2)c2ccccc12)N1CCN(c2ccccc2F)CC1	.	.	.	i	.	i
Cc1nn(-c2ccccc2)c(C)c1/C=N/NC(=O)CSc1nnc(SCc2ccc(Cl)cc2)s1	?	i	78%	2.3µM*	-17%	?
O=C(NCC1CCCO1)c1ccc(NC(=O)c2cccc(Cl)c2)cc1 (stereo not given)	-1%	i	.	?	0%	i
C=CCNc1nc(NCc2ccc(NC(C)=O)cc2)c2sc(-c3ccccc3)cc2n1	-21%	32µM*	?	?	18µM*	?
CCc1cc(C(=O)N2CCc3c([nH]c4ccccc34)C2c2ccc(OC)cc2F)no1 (stereo not given)	-30%	i	48%	?	?	5.8µM*
CCOC(=O)/C(=N\Nc1cccc(C(F)(F)F)c1)N(CCOC)CCOC	-5%	i	-5%	23µM*	9%	i
O=C1CC(c2ccccc2)Cc2nc(NCc3ccco3)ncc21 (stereo not given)	-12%	i	-5%	16µM*	-2%	i
COc1ccc(CNC(=O)c2cnn(-c3nccc(-c4ccco4)n3)c2C)cc1OC	.	i	.	.	.	.
COc1ccccc1C(=O)O/N=C(\N)c1ccccn1	?	i	?	i	?	i
COc1ccc(C)c2sc(NC(=O)c3ccc(S(=O)(=O)N4CCCCC4)cc3)nc12	.	i	-5%	?	.	i
COc1cccc(NC(=O)CSc2nc3ccccc3c(=O)n2CCCC(=O)N2CCCC2)c1	-11%	?	4%	2.6µM*	-12%	i
Cc1ccc2c(c1)c1c3n2CCN(C(=O)Cn2c(-c4ccccc4)noc2=O)C3CCC1 (stereo not given)	-24%	i	-7%	4.1µM*	-13%	i
O=C(c1[nH]c(C(F)(F)F)nc1-c1ccccc1)N1CCc2c([nH]c3ccccc23)C1	4.6µM*	i	5%	i	?	5.8µM*
COc1ccc(C2Nc3ccccc3C(=O)N2Cc2ccccc2)cc1COc1ccc([N+](=O)[O-])cc1 (stereo not given)	.	.	.	i	.	i
CCCCn1c(CCC(=O)O)nc2c1c(=O)[nH]c(=O)n2CCC	13%	i	-10%	i	21%	i
Cc1cc(Cl)ccc1OCC(=O)N1CCCN(C(=O)COc2ccc(Cl)cc2C)CC1	-28%	i	-29%	5.8µM*	-18%	?
